Tests used:
Test in all cases: log2 ratio of Biotin-Ahx-Ub-VS probe labelling (fragment/DMSO); higher = less target engagement (more negative = stronger competition), active = hit call of the paper (q ≤ 0.05, log2 ratio ≤ -1)
Details in all cases: compound concentration: 200 uM; treatment time: 3 h
USP34 = USP34 (UniProt Q70CQ2)
Summary of the method: (§1)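 Fragment (200 µM) or vehicle was incubated for 3 h with triplicate HEK293T lysate samples of 495 µg, which were then treated with Biotin-Ahx-Ub-VS at 0.5 µM final for 1 h. Labelled DUBs were enriched on NeutrAvidin, digested with LysC and trypsin, and analysed by diaPASEF LC-MS/MS. Values are average log2 fragment/vehicle ratios from an unpaired t-test on global-median-normalised Spectronaut label-free quantities, using proteins with ≥2 unique peptides.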

USP36 = target: T1, USP36 (UniProt Q9P275)
T1 sequence (whole entry): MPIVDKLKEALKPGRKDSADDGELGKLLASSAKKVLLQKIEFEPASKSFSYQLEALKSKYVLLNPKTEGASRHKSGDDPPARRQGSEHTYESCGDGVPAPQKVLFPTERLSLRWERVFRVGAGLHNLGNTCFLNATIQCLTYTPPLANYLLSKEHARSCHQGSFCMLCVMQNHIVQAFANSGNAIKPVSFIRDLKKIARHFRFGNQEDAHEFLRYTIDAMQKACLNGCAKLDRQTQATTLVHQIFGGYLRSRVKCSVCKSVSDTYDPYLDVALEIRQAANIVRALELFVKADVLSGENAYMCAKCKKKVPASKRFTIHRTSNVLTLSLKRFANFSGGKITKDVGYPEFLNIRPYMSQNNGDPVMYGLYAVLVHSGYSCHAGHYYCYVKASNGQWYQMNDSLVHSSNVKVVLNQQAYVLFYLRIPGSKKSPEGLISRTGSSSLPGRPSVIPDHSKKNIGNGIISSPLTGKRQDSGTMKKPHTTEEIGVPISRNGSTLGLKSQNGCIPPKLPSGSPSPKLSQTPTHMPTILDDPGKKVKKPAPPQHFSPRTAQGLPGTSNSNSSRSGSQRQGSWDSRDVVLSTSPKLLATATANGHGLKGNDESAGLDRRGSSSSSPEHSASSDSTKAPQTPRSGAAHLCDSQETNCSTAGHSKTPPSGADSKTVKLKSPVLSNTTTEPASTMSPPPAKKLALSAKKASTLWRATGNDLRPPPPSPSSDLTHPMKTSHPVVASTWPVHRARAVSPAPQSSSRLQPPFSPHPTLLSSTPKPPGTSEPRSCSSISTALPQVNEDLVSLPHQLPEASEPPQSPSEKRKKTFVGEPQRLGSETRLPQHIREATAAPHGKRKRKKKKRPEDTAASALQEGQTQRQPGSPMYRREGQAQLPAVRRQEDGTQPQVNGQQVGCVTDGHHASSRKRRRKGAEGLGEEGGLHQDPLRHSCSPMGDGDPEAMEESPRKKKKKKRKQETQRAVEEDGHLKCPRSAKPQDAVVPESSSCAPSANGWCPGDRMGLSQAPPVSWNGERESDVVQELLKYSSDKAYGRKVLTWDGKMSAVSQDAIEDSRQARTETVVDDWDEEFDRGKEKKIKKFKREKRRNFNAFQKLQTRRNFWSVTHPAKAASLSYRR
Summary of the method: as §1

USP38 = target: T2, USP38 (UniProt Q8NB14)
T2 sequence (whole entry): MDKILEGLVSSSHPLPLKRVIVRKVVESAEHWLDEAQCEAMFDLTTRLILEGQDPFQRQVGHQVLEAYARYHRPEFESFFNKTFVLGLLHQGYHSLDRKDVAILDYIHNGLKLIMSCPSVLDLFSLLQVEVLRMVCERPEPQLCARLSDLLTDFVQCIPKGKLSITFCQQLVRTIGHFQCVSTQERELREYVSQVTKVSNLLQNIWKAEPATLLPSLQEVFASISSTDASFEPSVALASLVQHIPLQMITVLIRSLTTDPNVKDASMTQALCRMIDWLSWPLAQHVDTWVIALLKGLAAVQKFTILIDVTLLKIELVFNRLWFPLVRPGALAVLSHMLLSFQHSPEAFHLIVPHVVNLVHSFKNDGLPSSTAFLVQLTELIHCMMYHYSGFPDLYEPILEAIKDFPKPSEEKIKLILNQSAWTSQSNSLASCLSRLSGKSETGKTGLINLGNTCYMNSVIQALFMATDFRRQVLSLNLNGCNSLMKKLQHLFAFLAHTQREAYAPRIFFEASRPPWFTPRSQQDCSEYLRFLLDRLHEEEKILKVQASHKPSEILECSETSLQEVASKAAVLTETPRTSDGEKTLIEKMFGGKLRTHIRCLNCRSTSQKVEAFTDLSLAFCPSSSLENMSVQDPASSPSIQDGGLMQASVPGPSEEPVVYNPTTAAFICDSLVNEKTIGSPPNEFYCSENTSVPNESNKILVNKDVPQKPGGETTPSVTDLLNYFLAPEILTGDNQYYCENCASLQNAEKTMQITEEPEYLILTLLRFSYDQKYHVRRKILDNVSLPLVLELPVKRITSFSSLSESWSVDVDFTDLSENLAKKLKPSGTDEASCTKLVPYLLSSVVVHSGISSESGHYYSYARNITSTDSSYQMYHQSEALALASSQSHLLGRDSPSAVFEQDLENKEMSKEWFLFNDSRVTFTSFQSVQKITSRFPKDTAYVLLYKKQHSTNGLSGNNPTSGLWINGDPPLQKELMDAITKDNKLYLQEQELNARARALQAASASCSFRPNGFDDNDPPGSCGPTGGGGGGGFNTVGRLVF
Summary of the method: as §1

USP39 = target: T3, USP39 (UniProt Q53GS9)
T3 sequence (whole entry): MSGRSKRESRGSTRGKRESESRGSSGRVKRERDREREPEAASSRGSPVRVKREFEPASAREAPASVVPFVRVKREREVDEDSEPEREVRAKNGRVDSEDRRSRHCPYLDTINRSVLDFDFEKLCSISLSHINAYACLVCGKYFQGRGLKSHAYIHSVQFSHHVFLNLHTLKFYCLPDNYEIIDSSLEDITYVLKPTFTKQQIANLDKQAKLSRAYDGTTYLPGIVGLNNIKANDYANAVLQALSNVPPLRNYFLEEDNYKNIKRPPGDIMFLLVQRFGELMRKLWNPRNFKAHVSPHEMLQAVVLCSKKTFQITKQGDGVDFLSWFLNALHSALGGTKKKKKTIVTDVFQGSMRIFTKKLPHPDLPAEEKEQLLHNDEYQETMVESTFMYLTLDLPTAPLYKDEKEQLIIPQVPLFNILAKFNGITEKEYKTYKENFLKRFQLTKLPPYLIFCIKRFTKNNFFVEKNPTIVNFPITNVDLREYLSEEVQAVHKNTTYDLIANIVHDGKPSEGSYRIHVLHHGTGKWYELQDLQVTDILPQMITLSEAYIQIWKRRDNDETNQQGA
Summary of the method: as §1

USP4 = target: T4, USP4 (UniProt Q13107)
T4 sequence (whole entry): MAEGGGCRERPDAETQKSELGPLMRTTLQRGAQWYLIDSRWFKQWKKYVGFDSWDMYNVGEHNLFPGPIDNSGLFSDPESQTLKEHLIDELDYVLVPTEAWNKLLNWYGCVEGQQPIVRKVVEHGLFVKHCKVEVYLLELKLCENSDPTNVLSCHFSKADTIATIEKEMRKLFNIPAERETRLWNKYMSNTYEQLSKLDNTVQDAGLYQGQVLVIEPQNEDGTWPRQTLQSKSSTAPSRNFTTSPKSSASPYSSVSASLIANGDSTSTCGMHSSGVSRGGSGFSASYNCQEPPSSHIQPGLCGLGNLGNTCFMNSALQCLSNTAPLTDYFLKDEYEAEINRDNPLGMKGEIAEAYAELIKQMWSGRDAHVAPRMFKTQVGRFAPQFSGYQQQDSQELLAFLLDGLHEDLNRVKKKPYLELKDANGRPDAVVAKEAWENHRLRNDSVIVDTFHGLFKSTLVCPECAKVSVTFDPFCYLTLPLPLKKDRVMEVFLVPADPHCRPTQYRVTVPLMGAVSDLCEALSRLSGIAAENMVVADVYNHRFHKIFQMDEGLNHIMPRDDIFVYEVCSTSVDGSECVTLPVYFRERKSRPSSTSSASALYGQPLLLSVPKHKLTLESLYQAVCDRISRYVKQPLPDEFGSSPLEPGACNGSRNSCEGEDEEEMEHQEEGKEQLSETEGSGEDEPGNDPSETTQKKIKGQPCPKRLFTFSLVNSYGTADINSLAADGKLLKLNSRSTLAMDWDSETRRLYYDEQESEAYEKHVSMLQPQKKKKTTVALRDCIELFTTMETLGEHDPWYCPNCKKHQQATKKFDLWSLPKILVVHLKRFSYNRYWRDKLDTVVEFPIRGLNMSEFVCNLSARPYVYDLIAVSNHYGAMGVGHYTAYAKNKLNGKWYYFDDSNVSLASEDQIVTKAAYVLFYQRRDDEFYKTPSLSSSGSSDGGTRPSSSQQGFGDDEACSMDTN
Summary of the method: as §1

Measured: log2 ratio of Biotin-Ahx-Ub-VS probe labelling

Chain of USP34 (Q70CQ2 whole entry, the tested form may be a part): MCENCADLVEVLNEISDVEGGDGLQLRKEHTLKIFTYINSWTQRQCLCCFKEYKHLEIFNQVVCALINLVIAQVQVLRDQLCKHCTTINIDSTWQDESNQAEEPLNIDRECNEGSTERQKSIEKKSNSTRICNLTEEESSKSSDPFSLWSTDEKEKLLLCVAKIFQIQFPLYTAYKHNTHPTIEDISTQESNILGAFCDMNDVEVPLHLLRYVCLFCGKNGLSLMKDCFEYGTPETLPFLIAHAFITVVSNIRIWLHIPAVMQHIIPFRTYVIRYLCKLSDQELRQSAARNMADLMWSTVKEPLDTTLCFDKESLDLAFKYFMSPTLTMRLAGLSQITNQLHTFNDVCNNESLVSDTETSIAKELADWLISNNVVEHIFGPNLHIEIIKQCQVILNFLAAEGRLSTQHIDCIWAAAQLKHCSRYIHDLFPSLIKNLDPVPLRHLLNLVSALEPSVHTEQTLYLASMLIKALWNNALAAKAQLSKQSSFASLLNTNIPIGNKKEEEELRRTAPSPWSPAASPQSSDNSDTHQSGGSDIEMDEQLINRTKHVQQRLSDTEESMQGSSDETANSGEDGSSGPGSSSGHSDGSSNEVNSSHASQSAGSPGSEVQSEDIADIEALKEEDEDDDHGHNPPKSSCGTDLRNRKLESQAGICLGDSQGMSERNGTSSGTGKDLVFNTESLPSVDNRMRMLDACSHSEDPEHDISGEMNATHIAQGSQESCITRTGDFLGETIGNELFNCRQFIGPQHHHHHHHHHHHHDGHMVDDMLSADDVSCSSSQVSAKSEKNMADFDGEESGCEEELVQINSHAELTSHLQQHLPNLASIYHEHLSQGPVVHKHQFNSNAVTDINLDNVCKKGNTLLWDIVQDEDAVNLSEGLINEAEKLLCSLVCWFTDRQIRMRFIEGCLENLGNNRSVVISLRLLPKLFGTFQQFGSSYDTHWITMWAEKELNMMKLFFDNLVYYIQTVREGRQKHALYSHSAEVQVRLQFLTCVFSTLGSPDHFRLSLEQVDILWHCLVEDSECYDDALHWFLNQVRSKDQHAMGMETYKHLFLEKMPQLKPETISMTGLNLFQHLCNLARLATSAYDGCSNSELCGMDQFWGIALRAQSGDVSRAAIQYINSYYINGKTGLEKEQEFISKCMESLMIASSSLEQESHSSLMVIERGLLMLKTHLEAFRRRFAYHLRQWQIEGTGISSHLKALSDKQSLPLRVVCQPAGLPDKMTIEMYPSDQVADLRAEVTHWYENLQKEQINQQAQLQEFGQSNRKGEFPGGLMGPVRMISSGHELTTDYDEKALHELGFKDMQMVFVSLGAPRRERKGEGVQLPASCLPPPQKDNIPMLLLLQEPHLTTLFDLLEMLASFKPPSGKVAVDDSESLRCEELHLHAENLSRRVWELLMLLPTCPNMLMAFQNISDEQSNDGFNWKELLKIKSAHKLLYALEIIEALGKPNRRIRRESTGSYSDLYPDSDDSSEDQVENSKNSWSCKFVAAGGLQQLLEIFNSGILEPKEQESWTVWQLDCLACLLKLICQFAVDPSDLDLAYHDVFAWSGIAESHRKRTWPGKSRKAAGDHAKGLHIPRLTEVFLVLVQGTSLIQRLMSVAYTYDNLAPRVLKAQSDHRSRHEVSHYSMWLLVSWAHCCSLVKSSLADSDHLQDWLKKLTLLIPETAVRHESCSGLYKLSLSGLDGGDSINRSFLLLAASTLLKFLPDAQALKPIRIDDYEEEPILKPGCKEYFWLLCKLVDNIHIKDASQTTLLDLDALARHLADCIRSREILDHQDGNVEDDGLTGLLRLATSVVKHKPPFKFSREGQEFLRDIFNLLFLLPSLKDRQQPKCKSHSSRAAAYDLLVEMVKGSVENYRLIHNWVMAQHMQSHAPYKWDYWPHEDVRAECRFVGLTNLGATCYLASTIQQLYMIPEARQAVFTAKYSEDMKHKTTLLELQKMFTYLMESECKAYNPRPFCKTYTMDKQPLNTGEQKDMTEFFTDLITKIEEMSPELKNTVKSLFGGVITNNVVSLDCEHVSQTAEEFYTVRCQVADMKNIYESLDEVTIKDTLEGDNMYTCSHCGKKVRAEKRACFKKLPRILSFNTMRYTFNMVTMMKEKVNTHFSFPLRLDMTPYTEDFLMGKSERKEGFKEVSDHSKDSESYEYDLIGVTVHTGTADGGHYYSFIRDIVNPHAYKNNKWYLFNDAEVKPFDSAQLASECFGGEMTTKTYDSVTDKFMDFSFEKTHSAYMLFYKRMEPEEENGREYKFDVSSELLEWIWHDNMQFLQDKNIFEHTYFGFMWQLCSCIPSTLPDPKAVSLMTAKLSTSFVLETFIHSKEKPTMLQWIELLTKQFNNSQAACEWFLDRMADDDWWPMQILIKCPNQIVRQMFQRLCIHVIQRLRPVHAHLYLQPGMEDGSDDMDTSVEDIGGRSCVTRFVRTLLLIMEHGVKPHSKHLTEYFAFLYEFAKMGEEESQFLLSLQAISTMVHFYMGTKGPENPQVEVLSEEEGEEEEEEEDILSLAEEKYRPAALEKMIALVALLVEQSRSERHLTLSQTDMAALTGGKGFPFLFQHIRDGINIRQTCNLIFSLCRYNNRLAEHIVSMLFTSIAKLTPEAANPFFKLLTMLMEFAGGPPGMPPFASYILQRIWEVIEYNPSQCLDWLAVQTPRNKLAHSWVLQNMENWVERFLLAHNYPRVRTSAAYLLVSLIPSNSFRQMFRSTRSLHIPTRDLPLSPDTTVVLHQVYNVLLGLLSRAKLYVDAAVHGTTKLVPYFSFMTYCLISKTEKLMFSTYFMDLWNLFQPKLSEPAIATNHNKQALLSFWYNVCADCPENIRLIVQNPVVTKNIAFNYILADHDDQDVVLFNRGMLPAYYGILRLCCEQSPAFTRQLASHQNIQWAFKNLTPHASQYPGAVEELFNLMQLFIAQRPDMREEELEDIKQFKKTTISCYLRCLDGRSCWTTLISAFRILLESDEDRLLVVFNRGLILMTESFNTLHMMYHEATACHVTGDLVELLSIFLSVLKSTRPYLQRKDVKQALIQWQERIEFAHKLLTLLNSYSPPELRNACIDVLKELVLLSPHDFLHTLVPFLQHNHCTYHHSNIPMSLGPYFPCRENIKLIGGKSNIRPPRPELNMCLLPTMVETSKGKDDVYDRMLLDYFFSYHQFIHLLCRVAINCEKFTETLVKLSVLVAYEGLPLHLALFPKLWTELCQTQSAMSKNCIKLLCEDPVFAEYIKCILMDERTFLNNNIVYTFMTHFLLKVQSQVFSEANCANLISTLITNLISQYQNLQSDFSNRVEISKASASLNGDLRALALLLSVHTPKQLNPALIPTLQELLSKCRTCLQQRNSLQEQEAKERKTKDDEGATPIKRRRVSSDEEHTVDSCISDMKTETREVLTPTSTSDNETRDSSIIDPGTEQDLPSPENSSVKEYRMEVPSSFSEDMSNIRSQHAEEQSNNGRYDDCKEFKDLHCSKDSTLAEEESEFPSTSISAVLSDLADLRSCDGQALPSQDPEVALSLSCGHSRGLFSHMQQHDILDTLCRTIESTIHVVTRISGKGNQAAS

CC1CCc2onc(CNC(=O)CCl)c2C1 (stereo not given)
inactive: USP34 0.0236 | USP36 0.0286 | USP38 0.0155 | USP39 0.358 | USP4 0.094
